In PubChem BioAssay (NCI):
This is part of a sample that, as a whole, favours compounds with a hit. Of some 79,000 tested, about 15% had one in any assay. Rule as the data show it: active = growth inhibition above about 70%; inactive = the rest.

Tests used:
[1] = NCI Yeast Anticancer Drug Screen. Data for the rad50 strain (AID 155);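 also: 0% = growth of vehicle-only cultures of the same strain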; details: S. cerevisiae rad50 strain growth inhibition; at 50.0 µM; active compounds read high
Procedure, shortened: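 DNA repair mutant yeast, compound exposure, growth read-out; inhibition is taken relative to vehicle.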

[2] = NCI Yeast Anticancer Drug Screen. Data for the mec2-1 strain (AID 157); details: S. cerevisiae mec2-1 strain, at 50.0 µM, active compounds read high
Procedure, shortened: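 Using mec2-1 yeast: add compound, measure growth, express inhibition versus vehicle-treated cultures.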

[3] = NCI Yeast Anticancer Drug Screen. Data for the sgs1 mgt1 strain (AID 161);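 also: 0% = growth of cultures given vehicle only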; details: S. cerevisiae sgs1 mgt1 strain, at 50.0 µM, active compounds read high
Procedure, shortened: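 This yeast growth screen uses a strain with defined DNA-repair lesions; compound-treated growth is compared with vehicle-treated growth.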

[4] = NCI Yeast Anticancer Drug Screen. Data for the cln2 rad14 strain (AID 165);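 also: 0% = growth equal to vehicle treated cultures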; details: S. cerevisiae cln2 rad14 strain, at 50.0 µM, active compounds read high
Procedure, shortened: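 Yeast strain cln2 rad14, bearing defects in cell cycle control and DNA repair, serves as the test system; values reflect growth inhibition compared with vehicle.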

[5] = NCI Yeast Anticancer Drug Screen. Data for the bub3 strain (AID 167); details: S. cerevisiae bub3 mutant strain, at 50.0 µM, active compounds read high
Procedure, shortened: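 In this screen, a yeast mutant lacking normal mitotic checkpoint function is challenged with compound. Relative growth versus vehicle gives the inhibition value.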

[6] = NCI Yeast Anticancer Drug Screen. Data for the mlh1 rad18 strain (AID 175); details: S. cerevisiae mlh1 rad18 strain growth inhibition; at 50.0 µM; active compounds read high
Procedure, shortened: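 Steps: expose repair-defective yeast to compound; measure growth; express inhibition against vehicle-treated controls.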

Measured: growth inhibition

COc1ccc(C(O)C(=O)c2nc3ccc(Cl)cc3[nH]c2=O)cc1 (stereo not given)
inactive: [1] -30.1% | [2] -28.6% | [3] -22.2% | [4] -33.7% | [5] -16.6% | [6] -20.2%

OCC(CO)(CO)CO
inactive: [1] 18.9% | [2] -0.7% | [3] -6.8% | [4] -16.1% | [5] 28.8% | [6] -5.3%

CN(CC1NCCCC1O)C12CC3CC(CC(C3)C1)C2 (stereo not given)
inactive: [1] 0.5% | [2] -6.65% | [3] 12.4% | [4] 12% | [5] 7% | [6] -4.35%

Cc1ccc(NC(=O)OCC(F)(F)C(F)(F)C(F)(F)F)c(NC(=O)OCC(F)(F)C(F)(F)C(F)(F)F)c1
inactive: [1] -9.15% | [2] -12.1% | [3] -8.6% | [4] -33.6% | [5] -4.05% | [6] 12.8%

CCCN(CCC)CC(O)CN(CCC)CCC
inactive: [1] -0.4% | [2] -24.1% | [3] -21.6% | [4] -36% | [5] 5.55% | [6] -0.3%

CCC1CCC(Cc2ccncc2)CC1 (stereo not given)
inactive: [1] 3.65% | [2] -7.4% | [3] -11.9% | [4] -78.9% | [5] 13.4% | [6] -0.9%

Clc1cnnc(Cl)c1N/N=C/c1ccco1
inactive: [1] 11.6% | [2] -0.05% | [3] 13% | [4] -43.2% | [5] -6.7% | [6] -7.55%

O=C1OC(=O)c2ccccc21
inactive: [1] 5.25% | [2] -15.2% | [3] -11.4% | [4] -24.8% | [5] -2.2% | [6] 0.05%

O=C1C(Cl)=C(NC(CO)(CO)CO)C(=O)c2ccccc21
inactive: [1] 4.7% | [2] 16.6% | [3] -6.05% | [4] 1.6% | [5] 8.45% | [6] 8.15%

CC(C)Nc1nc(N)nc(N)n1
inactive: [1] -11.1% | [2] -17.6% | [3] 2% | [4] -20.1% | [5] -17.6% | [6] -5.2%

COc1cc([N+](=O)[O-])ccc1NC(=O)Nc1nccs1
inactive: [1] 5.75% | [2] 29.9% | [3] 11.9% | [4] -9.25% | [5] 22.4% | [6] -37.3%

COc1cc2c[n+](C)c3c4ccccc4ccc3c2cc1OC
inactive: [1] 40.4% | [2] 55.2% | [3] 18.9% | [4] 2.75% | [5] 22.2% | [6] 38.5%

O=S(=O)(O)c1cc(I)c(O)c2ncccc12
inactive: [1] 18.5% | [2] 1% | [3] -1.05% | [4] -67.8% | [5] 19.4% | [6] 45.4%

CCOC(=O)CC(=O)c1cc(OC)c(OC)c(OC)c1
inactive: [1] 7.05% | [2] 16.8% | [3] 8.4% | [4] -75% | [5] 39.9% | [6] 20.4%

CC(C)(C)C(=O)NO
inactive: [1] -12.6% | [2] -12.1% | [3] -13.6% | [4] 6.8% | [5] 4.5% | [6] -0.3%

CC(C)(C)N[P+](Cc1ccccc1)(NC(C)(C)C)c1ccccc1
inactive: [1] 33.1% | [2] 10.9% | [3] 62% | [4] -9.7% | [5] 3.65% | [6] 8.9%

COC(=O)C(=O)C(C(=O)C(=O)Nc1cc([N+](=O)[O-])ccc1[N+](=O)[O-])c1nc2ccc(C(=O)c3ccccc3)cc2[nH]c1=O (stereo not given)
inactive: [1] 29.7% | [2] 15.8% | [3] 4.1% | [4] -16.1% | [5] 40.6% | [6] 18.9%

CC1(C)/C(=C/N=O)N(O)C(C)(C)N1O
inactive: [1] -26.9% | [2] -34.6% | [3] -43.8% | [4] 5.75% | [5] -35.9% | [6] -15.2%

Cc1nn(C(=O)c2cccnc2)c(-c2ccccc2)c1N=Nc1ccc(S(=O)(=O)Nc2ncccn2)cc1
inactive: [1] 23.7% | [2] 18.4% | [3] 31.4% | [4] 33% | [5] 0.7% | [6] 42.5%

O=C1NC(=S)S/C1=C/c1cn(-c2ccccc2)nn1
inactive: [1] 17.4% | [2] 3.15% | [3] -5.05% | [4] -18.2% | [5] 1.75% | [6] 10.6%
